# Laboratory results from the supplement of paper PMC8728848.
# Many of the other results were omitted from the sample, so the strongest signals are more common in it than they were.
# B1: Epa7 (Candida glabrata), Q6DTM6_CANGB (protein)
# chain: MGSSHHHHHHSSGLVPRGSHMKDDYSSFLSNNNLGWTDPTEFPLGCSPNVTTPKNGLSMELYSYDLRKNGSYPCWDAAYLDPNYPRTGYKSHRLLAKVDGVTGNINFYYHATKGCTPEIDHLPASYNYPKPLTMTNFTMLLYGYFKPKVTGYHTFTISADDLLFVNFGAGNAFDCCKRESSADDFGNYQAYAVWGSQTAKDDLTVHLDAGLYYPIRIFFNNREYDAELSLTLKTESDSNPVIDFSDYFYSFDDTKDGCPGLVSYDTS
# What was measured:
# Assay in all cases: glycan array binding signal (z-score within array); higher = stronger binding
# Settings in all cases: glycan notation: IUPAC condensed, linker removed
# Fuc(a1-2)Gal(b1-3)GalNAc = biological target: Fuc(a1-2)Gal(b1-3)GalNAc
# Method in brief: (§1)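 The binding signal is a Z-score computed within each array. Data were drawn from 3228 arrays in the Consortium for Functional Glycomics database, restricted to those with a known protein sequence. Scores were averaged over arrays of the same protein sequence at different concentrations or buffers, and over linkers, and negative values can be taken as non-binding.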
# [1] = biological target: Fuc(a1-2)Gal(b1-3)GalNAc(b1-4)[Neu5Ac(a2-3)]Gal(b1-4)Glc
# Method in brief: as §1
# [2] = biological target: Fuc(a1-2)Gal(b1-3)GlcNAc(b1-3)[Neu5Ac(a2-6)Gal(b1-4)GlcNAc(b1-6)]Gal(b1-4)Glc
# Method in brief: as §1
# [3] = biological target: Fuc(a1-2)Gal(b1-4)GlcNAc(b1-3)Gal(b1-4)GlcNAc(b1-3)Gal(b1-4)GlcNAc
# Method in brief: as §1
# [4] = biological target: Fuc(a1-2)Gal(b1-4)GlcNAc(b1-3)[Fuc(a1-2)Gal(b1-4)GlcNAc(b1-6)]GalNAc
# Method in brief: as §1
# [5] = biological target: Fuc(a1-2)Gal(b1-4)[Fuc(a1-3)]GlcNAc(b1-3)GalNAc
# Method in brief: as §1
# [6] = biological target: Fuc(a1-2)Gal6S(b1-4)GlcNAc
# Method in brief: as §1
# Fuc(a1-2)[Gal(a1-3)]Gal = biological target: Fuc(a1-2)[Gal(a1-3)]Gal
# Method in brief: as §1
# [7] = biological target: Fuc(a1-2)[Gal(a1-3)]Gal(b1-4)GlcNAc(b1-2)Man(a1-3)[Fuc(a1-2)[Gal(a1-3)]Gal(b1-4)GlcNAc(b1-2)Man(a1-6)]Man(b1-4)GlcNAc(b1-4)[Fuc(a1-6)]GlcNAc
# Method in brief: as §1
# [8] = biological target: Fuc(a1-2)[Gal(a1-3)]Gal(b1-4)GlcNAc(b1-3)[Fuc(a1-2)[Gal(a1-3)]Gal(b1-4)GlcNAc(b1-6)]GalNAc
# Method in brief: as §1
# [9] = biological target: Fuc(a1-2)[GalNAc(a1-4)]Gal(b1-4)GlcNAc
# Method in brief: as §1
# [10] = biological target: Fuc(a1-3)[Gal(b1-4)]GlcNAc(b1-3)GalNAc
# Method in brief: as §1
# [11] = biological target: Gal(a1-3)Gal(b1-4)[Fuc(a1-3)]GlcNAc
# Method in brief: as §1
# Gal(b1-3)Gal = biological target: Gal(b1-3)Gal
# Method in brief: as §1
# Gal(b1-3)Gal(b1-4)GlcNAc = biological target: Gal(b1-3)Gal(b1-4)GlcNAc
# Method in brief: as §1
# [12] = biological target: Gal(b1-3)GalNAc(a1-3)[Fuc(a1-2)]Gal(b1-4)Glc
# Method in brief: as §1
# [13] = biological target: Gal(b1-3)GalNAc(a1-3)[Fuc(a1-2)]Gal(b1-4)GlcNAc
# Method in brief: as §1
# Gal(b1-3)GalNAc(b1-3)Gal = biological target: Gal(b1-3)GalNAc(b1-3)Gal
# Method in brief: as §1
# [14] = biological target: Gal(b1-3)GalNAc(b1-3)Gal(a1-4)Gal(b1-4)Glc
# Method in brief: as §1
# [15] = biological target: Gal(b1-3)GalNAc(b1-4)Gal(b1-4)Glc
# Method in brief: as §1
# [16] = biological target: Gal(b1-3)GalNAc(b1-4)[Neu5Ac(a2-3)]Gal(b1-4)Glc
# Method in brief: as §1
# Gal(b1-3)GlcNAc = biological target: Gal(b1-3)GlcNAc
# Method in brief: as §1
# [17] = biological target: Gal(b1-3)GlcNAc(b1-3)Gal(b1-3)GlcNAc
# Method in brief: as §1
# [18] = biological target: Gal(b1-3)[GlcNAc(b1-6)]GalNAc
# Method in brief: as §1
# [19] = biological target: Gal(b1-3)[Neu5Ac(a2-6)]GalNAc
# Method in brief: as §1
# Gal(b1-4)Glc = biological target: Gal(b1-4)Glc
# Method in brief: as §1
# [20] = biological target: Gal(b1-4)GlcNAc(b1-3)Gal(b1-3)GlcNAc
# Method in brief: as §1
# [21] = biological target: Gal(b1-4)GlcNAc(b1-3)Gal(b1-4)GlcNAc(b1-3)Gal(b1-4)GlcNAc(b1-3)Gal(b1-4)GlcNAc(b1-3)Gal(b1-4)GlcNAc(b1-2)[Gal(b1-4)GlcNAc(b1-3)Gal(b1-4)GlcNAc(b1-3)Gal(b1-4)GlcNAc(b1-3)Gal(b1-4)GlcNAc(b1-3)Gal(b1-4)GlcNAc(b1-6)]Man(a1-6)[Gal(b1-4)GlcNAc(b1-3)Gal(b1-4)GlcNAc(b1-3)Gal(b1-4)GlcNAc(b1-3)Gal(b1-4)GlcNAc(b1-3)Gal(b1-4)GlcNAc(b1-2)Man(a1-3)]Man(b1-4)GlcNAc(b1-4)[Fuc(a1-6)]GlcNAc
# Method in brief: as §1
# [22] = biological target: Gal(b1-4)GlcNAc(b1-3)[Gal(b1-4)GlcNAc(b1-6)]GalNAc
# Method in brief: as §1
# [23] = biological target: Gal(b1-4)GlcNAc(b1-6)Gal(b1-4)GlcNAc
# Method in brief: as §1
# [24] = biological target: Gal(b1-4)GlcNAc(b1-6)[Gal(b1-3)]GlcNAc
# Method in brief: as §1
# Gal6P(b1-4)GlcNAc = biological target: Gal6P(b1-4)GlcNAc
# Method in brief: as §1
# GalNAc(b1-3)Gal = biological target: GalNAc(b1-3)Gal
# Method in brief: as §1
# [25] = biological target: GalNAc(b1-3)Gal(a1-4)Gal(b1-4)GlcNAc
# Method in brief: as §1
# GalNAc(b1-4)Gal(b1-4)Glc = biological target: GalNAc(b1-4)Gal(b1-4)Glc
# Method in brief: as §1
# [26] = biological target: GlcNAc(a1-4)Gal(b1-4)GlcNAc(b1-3)Gal(b1-4)Glc
# Method in brief: as §1
# [27] = biological target: GlcNAc(a1-4)Gal(b1-4)GlcNAc(b1-3)Gal(b1-4)GlcNAc(b1-3)Gal(b1-4)GlcNAc
# Method in brief: as §1
# [28] = biological target: GlcNAc(b1-2)Gal(b1-3)GalNAc
# Method in brief: as §1
# [29] = biological target: GlcNAc(b1-2)Man(a1-3)[GlcNAc(b1-2)Man(a1-6)]Man(b1-4)GlcNAc(b1-4)[Fuc(a1-6)]GlcNAc
# Method in brief: as §1
# GlcNAc(b1-3)Fuc = biological target: GlcNAc(b1-3)Fuc
# Method in brief: as §1
# [30] = biological target: GlcNAc(b1-3)Gal(b1-4)GlcNAc(b1-3)[GlcNAc(b1-3)Gal(b1-4)GlcNAc(b1-3)]GalNAc
# Method in brief: as §1
# GlcNAc(b1-3)Man = biological target: GlcNAc(b1-3)Man
# Method in brief: as §1
# GlcNAc(b1-4)GlcNAc = biological target: GlcNAc(b1-4)GlcNAc
# Method in brief: as §1
# [31] = biological target: Neu5Ac(a2-3)Gal(b1-3)GalNAc(b1-4)[Neu5Ac(a2-8)Neu5Ac(a2-3)]Gal(b1-4)Glc
# Method in brief: as §1
# [32] = biological target: Neu5Ac(a2-3)Gal(b1-3)GlcNAc(b1-3)Gal(b1-3)GlcNAc
# Method in brief: as §1
# [33] = biological target: Neu5Ac(a2-3)Gal(b1-3)GlcNAc(b1-3)GalNAc
# Method in brief: as §1
# [34] = biological target: Neu5Ac(a2-3)Gal(b1-3)[Fuc(a1-4)]GlcNAc(b1-3)Gal(b1-3)[Fuc(a1-4)]GlcNAc
# Method in brief: as §1
# [35] = biological target: Neu5Ac(a2-3)Gal(b1-3)]Neu5Ac(a2-3)Gal(b1-4)]GlcNAc
# Method in brief: as §1
# Neu5Ac(a2-3)Gal(b1-4)Glc = biological target: Neu5Ac(a2-3)Gal(b1-4)Glc
# Method in brief: as §1
# [36] = biological target: Neu5Ac(a2-3)Gal(b1-4)[Fuc(a1-3)]GlcNAc(b1-3)Gal(b1-4)GlcNAc
# Method in brief: as §1
# Neu5Ac(a2-6)Gal = biological target: Neu5Ac(a2-6)Gal
# Method in brief: as §1
# [37] = biological target: Neu5Ac(a2-6)Gal(b1-4)GlcNAc(b1-2)[Neu5Ac(a2-6)Gal(b1-4)GlcNAc(b1-4)]Man(a1-3)[GlcNAc(b1-4)][Neu5Ac(a2-6)Gal(b1-4)GlcNAc(b1-2)[Neu5Ac(a2-6)Gal(b1-4)GlcNAc(b1-6)]Man(a1-6)]Man(b1-4)GlcNAc(b1-4)GlcNAc
# Method in brief: as §1
# [38] = biological target: Neu5Ac(a2-6)Gal(b1-4)GlcNAc(b1-3)Gal(b1-4)GlcNAc
# Method in brief: as §1
# [39] = biological target: Neu5Ac(a2-6)Gal(b1-4)GlcNAc(b1-6)[Gal(b1-3)]GalNAc
# Method in brief: as §1
# [40] = biological target: Neu5Ac(a2-6)Gal(b1-4)GlcNAc6S
# Method in brief: as §1
# [41] = biological target: Neu5Ac(a2-8)Neu5Ac(a2-8)Neu5Ac(a2-3)[Gal(b1-3)GalNAc(b1-4)]Gal(b1-4)Glc
# Method in brief: as §1
# [42] = biological target: Neu5Ac(a2-8)Neu5Gc(a2-3)Gal(b1-4)GlcNAc
# Method in brief: as §1
binder,measurement,setting,value
B1,glycan array binding signal (z-score),Fuc(a1-2)Gal(b1-3)GalNAc,-0.169
same,glycan array binding signal (z-score),[1],-0.072
same,glycan array binding signal (z-score),[2],-0.206
same,glycan array binding signal (z-score),[3],-0.253
same,glycan array binding signal (z-score),[4],-0.209
same,glycan array binding signal (z-score),[5],-0.027
same,glycan array binding signal (z-score),[6],-0.285
same,glycan array binding signal (z-score),Fuc(a1-2)[Gal(a1-3)]Gal,-0.213
same,glycan array binding signal (z-score),[7],-0.241
same,glycan array binding signal (z-score),[8],-0.208
same,glycan array binding signal (z-score),[9],-0.256
same,glycan array binding signal (z-score),[10],-0.19
same,glycan array binding signal (z-score),[11],-0.201
same,glycan array binding signal (z-score),Gal(b1-3)Gal,2.85
same,glycan array binding signal (z-score),Gal(b1-3)Gal(b1-4)GlcNAc,5.79
same,glycan array binding signal (z-score),[12],5.79
same,glycan array binding signal (z-score),[13],5.59
same,glycan array binding signal (z-score),Gal(b1-3)GalNAc(b1-3)Gal,11
same,glycan array binding signal (z-score),[14],4.75
same,glycan array binding signal (z-score),[15],7.99
same,glycan array binding signal (z-score),[16],4.82
same,glycan array binding signal (z-score),Gal(b1-3)GlcNAc,-0.104
same,glycan array binding signal (z-score),[17],-0.207
same,glycan array binding signal (z-score),[18],1.21
same,glycan array binding signal (z-score),[19],4.18
same,glycan array binding signal (z-score),Gal(b1-4)Glc,-0.199
same,glycan array binding signal (z-score),[20],-0.246
same,glycan array binding signal (z-score),[21],0.068
same,glycan array binding signal (z-score),[22],5.02
same,glycan array binding signal (z-score),[23],0.23
same,glycan array binding signal (z-score),[24],5.53
same,glycan array binding signal (z-score),Gal6P(b1-4)GlcNAc,-0.241
same,glycan array binding signal (z-score),GalNAc(b1-3)Gal,-0.245
same,glycan array binding signal (z-score),[25],-0.251
same,glycan array binding signal (z-score),GalNAc(b1-4)Gal(b1-4)Glc,-0.213
same,glycan array binding signal (z-score),[26],-0.234
same,glycan array binding signal (z-score),[27],-0.237
same,glycan array binding signal (z-score),[28],-0.197
same,glycan array binding signal (z-score),[29],-0.232
same,glycan array binding signal (z-score),GlcNAc(b1-3)Fuc,-0.233
same,glycan array binding signal (z-score),[30],-0.225
same,glycan array binding signal (z-score),GlcNAc(b1-3)Man,-0.232
same,glycan array binding signal (z-score),GlcNAc(b1-4)GlcNAc,-0.23
same,glycan array binding signal (z-score),[31],-0.06
same,glycan array binding signal (z-score),[32],-0.256
same,glycan array binding signal (z-score),[33],-0.21
same,glycan array binding signal (z-score),[34],-0.196
same,glycan array binding signal (z-score),[35],-0.228
same,glycan array binding signal (z-score),Neu5Ac(a2-3)Gal(b1-4)Glc,-0.257
same,glycan array binding signal (z-score),[36],-0.189
same,glycan array binding signal (z-score),Neu5Ac(a2-6)Gal,-0.228
same,glycan array binding signal (z-score),[37],-0.234
same,glycan array binding signal (z-score),[38],-0.258
same,glycan array binding signal (z-score),[39],1.19
same,glycan array binding signal (z-score),[40],-0.257
same,glycan array binding signal (z-score),[41],0.014
same,glycan array binding signal (z-score),[42],-0.241
